The values that follow come from PubChem BioAssay (EPA / NIEHS).

Experiment [1] can be described thus: ATG_M_61_CIS: Attagene CIS-FACTORIAL HepG2 Assay for M61 Transcription Factor (Internal Marker) (AID 2282937). The following applies: HepG2 Attagene CIS-FACTORIAL M61 internal marker reporter; actives raise or lower the signal. The essentials:
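Endogenous transcription factor activity in HepG2 is read through transiently transfected cis-element reporter units. After 24 h dosing, RNA undergoes reverse transcription, PCR and primer extension with 6-FAM before capillary electrophoresis; DMSO-referenced bidirectional fit.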

The nature of experiment [2]: ATG_EGR_CIS: Attagene CIS-FACTORIAL HepG2 Assay for human Early Growth Response 1 (EGR1) (AID 2282938). To be noted: HepG2 Attagene CIS-FACTORIAL EGR reporter mRNA; actives raise or lower the signal. A digest of the protocol:
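Activity is taken as induction or loss of reporter mRNA versus DMSO, fitted bidirectionally. Transcripts from cis-regulated reporter units in transiently transfected HepG2 were measured after 24 h by RT-PCR with capillary electrophoresis.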

A short description of experiment [3]: ATG_M_19_CIS: Attagene CIS-FACTORIAL HepG2 Assay for M19 Transcription Factor (Internal Marker) (AID 2282939). The following applies: HepG2 Attagene CIS-FACTORIAL M19 internal marker reporter; actives raise or lower the signal. A digest of the protocol:
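Signals come from fluorescence of labelled reporter-specific PCR fragments resolved by capillary electrophoresis, following 24 h treatment of HepG2 cells transfected with cis-promoter reporter units; activity was fitted in both directions relative to DMSO.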

The nature of experiment [4]: ATG_Ets_CIS: Attagene CIS-FACTORIAL HepG2 Assay for human Erythroblast Transformation Specific (ETS) (AID 2282941). The following applies: HepG2 ETS cis-reporter transcription, actives raise or lower the signal. A digest of the protocol: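 HepG2 cells transiently transfected with cis-promoter reporter transcription units were dosed for 24 h; reporter mRNA was measured by RT-PCR, 6-FAM primer extension, HpaI digestion and capillary electrophoresis, with bidirectional fitting against DMSO baseline.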

For experiment [5], the target named is Hepatocyte nuclear factor 3-beta (Homo sapiens) (UniProt Q9Y261). The experiment in a line: ATG_FoxA2_CIS: Attagene CIS-FACTORIAL HepG2 Assay for human Forkhead box A2 (FOXA2) (AID 2282942). To be noted: HepG2 cis-reporter transcription factor activity, 24 h; actives raise or lower the signal. A digest of the protocol:
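Reporter transcript induction is measured by fluorescence after capillary electrophoresis of RT-PCR products from HepG2 cells exposed 24 h. Cis-regulated reporter units report endogenous factor activity; curves fitted both directions against DMSO.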

Experiment [6] is described as follows: ATG_FoxO_CIS: Attagene CIS-FACTORIAL HepG2 Assay for human Forkhead box O (FoxO) (AID 2282943). The following applies: HepG2 Attagene cis-reporter, FoxO element, mRNA; actives raise or lower the signal. A digest of the protocol:
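Values reflect reporter mRNA induction or loss in HepG2 cells 24 h post-dosing, fitted bidirectionally with DMSO as negative control and baseline. Detection used RT-PCR and fluorescence capillary electrophoresis.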

The nature of experiment [7]: ATG_GATA_CIS: Attagene CIS-FACTORIAL HepG2 Assay for human GATA Binding Protein (AID 2282944). The following applies: HepG2 GATA cis-element reporter, Attagene multiplex mRNA; actives raise or lower the signal. The essentials:
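After transfecting HepG2 cells with multiple cis-regulated reporter units, chemicals are dosed for 24 h; isolated RNA undergoes RT-PCR and fluorescent labeling before capillary electrophoresis, with activity expressed against DMSO.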

Experiment [8] is described as follows: ATG_GLI_CIS: Attagene CIS-FACTORIAL HepG2 Assay for human Zinc Finger Protein GLI1 (AID 2282945). To be noted: HepG2, Attagene cis-factorial reporter mRNA, GLI element; actives raise or lower the signal. A digest of the protocol: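 HepG2 cells transiently transfected with cis-promoter multiplexed reporter units report endogenous transcription factor activity. After 24 h chemical exposure, reporter mRNA was quantified by RT-PCR, 6-FAM labelling, HpaI digestion and capillary electrophoresis, with bidirectional fitting against DMSO.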

The nature of experiment [9]: ATG_GRE_CIS: Attagene CIS-FACTORIAL HepG2 Assay for human Glucocorticoid Response Elements (GRE) (AID 2282947). To be noted: HepG2 GRE cis-reporter, Attagene multiplex mRNA; actives raise or lower the signal. A digest of the protocol:
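Following 24 h chemical exposure of transiently transfected HepG2 cells, total RNA was reverse-transcribed and reporter cDNA amplified, fluorescently labelled and sized by capillary electrophoresis. Signal gain or loss was fitted relative to DMSO vehicle.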

Experiment [10] can be described thus: ATG_ISRE_CIS: Attagene CIS-FACTORIAL HepG2 Assay for human Interferon Regulatory Factor 1 (IRF1) binding to an Interferon-Stimulated Response Element (ISRE) (AID 2282948). The following applies: HepG2 ISRE cis-reporter (Attagene), mRNA transcription readout; actives raise or lower the signal. A digest of the protocol: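 HepG2 cells transiently transfected with multiplexed cis-promoter reporter units; after 24 h compound exposure, reporter mRNA quantified by RT-PCR, FAM labelling, HpaI digestion and capillary electrophoresis. Bidirectional fit versus DMSO baseline.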

A short description of experiment [11]: ATG_M_32_CIS: Attagene CIS-FACTORIAL HepG2 Assay for M32 Transcription Factor (Internal Marker) (AID 2282949).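 Also: background control marker of the multiplexed CIS panel rather than a real target.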 To be noted: HepG2 Attagene cis-factorial M32 reporter, mRNA; actives raise or lower the signal. The essentials: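 Fluorescent capillary electrophoresis peaks of HpaI-digested, FAM-labelled RT-PCR reporter products give the signal. Source: transiently transfected human liver HepG2 cells, 24 h after chemical dosing; bidirectional fitting against DMSO.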

A short description of experiment [12]: ATG_M_06_CIS: Attagene CIS-FACTORIAL HepG2 Assay for M06 Transcription Factor (Internal Marker) (AID 2282950). The following applies: HepG2 Attagene CIS-FACTORIAL M06 internal marker reporter; actives raise or lower the signal. The essentials: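 HepG2 liver cells, 24 h exposure. Reporter transcripts from transfected cis-element constructs quantified by RT-PCR/capillary electrophoresis fluorescence. Bidirectional curve fit against DMSO.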

Experiment [13] has as its target Hypoxia-inducible factor 1-alpha (Homo sapiens) (UniProt Q16665). The experiment in a line: ATG_HIF1a_CIS: Attagene CIS-FACTORIAL HepG2 Assay for human Hypoxia Inducible Factor 1 (HIF1A) (AID 2282951). To be noted: HepG2 Attagene cis-factorial HIF1a reporter transcription; actives raise or lower the signal. A digest of the protocol: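 Fluorescence intensity of capillary-separated, 6-FAM-labelled reporter amplicons gives mRNA induction in HepG2 cells carrying transfected cis-promoter reporter units; cells exposed 24 h, responses fitted up or down from DMSO.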

Experiment [14] addresses Hepatocyte nuclear factor 6 (Homo sapiens) (UniProt Q9UBC0). Description: ATG_HNF6_CIS: Attagene CIS-FACTORIAL HepG2 Assay for human Hepatocyte Nuclear Factor 6 (HNF6) (AID 2282952). The following applies: HepG2 Attagene cis-factorial HNF6 reporter transcription; actives raise or lower the signal. A digest of the protocol:
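HepG2 cells transiently transfected with cis-element-driven multiple reporter transcription units, dosed 24 h; reporter mRNA quantified by RT-PCR, FAM primer extension, HpaI digestion and capillary electrophoresis; bidirectional fit versus DMSO baseline.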

For experiment [15], the target named is Heat shock factor protein 1 (Homo sapiens) (UniProt Q00613). Description: ATG_HSE_CIS: Attagene CIS-FACTORIAL HepG2 Assay for human Heat Shock Transcription Factor 1 (HSE) (AID 2282953). To be noted: HepG2 HSE cis-reporter, Attagene RNA transcription; actives raise or lower the signal. A digest of the protocol:
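Endogenous transcription factor activity captured via cis-promoter reporter units transfected into HepG2; treatment lasted 24 h. Fluorescence intensity of reporter fragments analysed with bidirectional curve fitting, DMSO baseline.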

The nature of experiment [16]: ATG_MRE_CIS: Attagene CIS-FACTORIAL HepG2 Assay for human Metal Responsive Element (MRE) (AID 2282954). To be noted: HepG2 MRE cis-reporter transcription, Attagene multiplex; actives raise or lower the signal. A digest of the protocol: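 Step one: transfect HepG2 with cis-regulated reporter units. Step two: dose 24 h. Step three: isolate RNA, RT-PCR, 6-FAM label, HpaI digest, capillary electrophoresis. Fit bidirectionally to DMSO.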

The nature of experiment [17]: ATG_PBREM_CIS: Attagene CIS-FACTORIAL HepG2 Assay for human Phenobarbital-responsive Enhancer Module (PBREM) (AID 2282955). The following applies: HepG2 PBREM cis-reporter, Attagene multiplexed transcription; actives raise or lower the signal. A digest of the protocol: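 Cells were transfected with cis-element reporter units and treated for 24 h, after which RNA was extracted and reporter transcripts measured by RT-PCR and capillary electrophoresis.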

For experiment [18], the target named is Paired box protein Pax-6 (Homo sapiens) (UniProt P26367). Description: ATG_Pax6_CIS: Attagene CIS-FACTORIAL HepG2 Assay for human Paired Box 6 (PAX6) (AID 2282956). The following applies: HepG2 CIS-FACTORIAL PAX6 reporter transcription, RNA readout; actives raise or lower the signal. The essentials: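 HepG2 cells transiently transfected with multiplexed cis-promoter reporter units (endogenous TF activity) were dosed for 24 h. Reporter mRNA was quantified by RT-PCR, 6-FAM labeling, HpaI digestion and capillary electrophoresis; bidirectional fitting versus DMSO baseline.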
Chain of Paired box protein Pax-6 (Homo sapiens) (P26367 whole entry, looked up): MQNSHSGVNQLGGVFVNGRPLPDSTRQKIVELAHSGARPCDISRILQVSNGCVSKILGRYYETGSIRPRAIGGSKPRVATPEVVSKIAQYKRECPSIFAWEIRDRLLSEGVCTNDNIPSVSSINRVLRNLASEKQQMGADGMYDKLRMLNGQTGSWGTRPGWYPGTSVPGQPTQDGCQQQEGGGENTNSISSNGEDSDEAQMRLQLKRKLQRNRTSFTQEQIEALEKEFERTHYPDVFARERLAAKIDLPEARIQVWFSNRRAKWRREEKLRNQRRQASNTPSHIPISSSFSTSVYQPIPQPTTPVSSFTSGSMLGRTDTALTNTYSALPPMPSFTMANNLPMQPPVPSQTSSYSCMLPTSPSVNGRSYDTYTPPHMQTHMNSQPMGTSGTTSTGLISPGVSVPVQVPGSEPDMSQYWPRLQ

The nature of experiment [19]: ATG_ERE_CIS: Attagene CIS-FACTORIAL HepG2 Assay for Estrogen Response Element (ERE) (AID 2282940). To be noted: HepG2 ERE cis-reporter, Attagene RNA transcript; actives raise or lower the signal. A digest of the protocol:
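Fluorescence of capillary-separated, FAM-labelled reporter cDNA fragments indicates reporter mRNA levels in HepG2 cells exposed to chemicals for 24 h. Transient transfection with cis-regulated units; data fitted in both directions against DMSO.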

For experiment [20], the target named is Bile acid receptor (Homo sapiens) (UniProt Q96RI1). Description: ATG_IR1_CIS: Attagene CIS-FACTORIAL HepG2 Assay for human Nuclear Receptor Subfamily 1 Group H Member 4 (NR1H4), IR1 submotif (AID 2282946). The following applies: IR1 reporter transcription, actives raise or lower the signal. A digest of the protocol:
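Transient MRTU transfection, HepG2; 24 h dosing; RNA → RT-PCR → 6-FAM primer extension → HpaI digest → capillary electrophoresis fluorescence. Gain/loss of signal fitted relative to DMSO.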

SMILES strings stand for the structures. A structure can be active in one record and inactive in another. The source made the active and inactive calls. The calls were made as follows: active = hit-call score of the fitted dose curve at least 0.9, where 1 is the maximum; inactive = score below 0.9.

Chain of Hypoxia-inducible factor 1-alpha (Homo sapiens) (Q16665 whole entry, looked up): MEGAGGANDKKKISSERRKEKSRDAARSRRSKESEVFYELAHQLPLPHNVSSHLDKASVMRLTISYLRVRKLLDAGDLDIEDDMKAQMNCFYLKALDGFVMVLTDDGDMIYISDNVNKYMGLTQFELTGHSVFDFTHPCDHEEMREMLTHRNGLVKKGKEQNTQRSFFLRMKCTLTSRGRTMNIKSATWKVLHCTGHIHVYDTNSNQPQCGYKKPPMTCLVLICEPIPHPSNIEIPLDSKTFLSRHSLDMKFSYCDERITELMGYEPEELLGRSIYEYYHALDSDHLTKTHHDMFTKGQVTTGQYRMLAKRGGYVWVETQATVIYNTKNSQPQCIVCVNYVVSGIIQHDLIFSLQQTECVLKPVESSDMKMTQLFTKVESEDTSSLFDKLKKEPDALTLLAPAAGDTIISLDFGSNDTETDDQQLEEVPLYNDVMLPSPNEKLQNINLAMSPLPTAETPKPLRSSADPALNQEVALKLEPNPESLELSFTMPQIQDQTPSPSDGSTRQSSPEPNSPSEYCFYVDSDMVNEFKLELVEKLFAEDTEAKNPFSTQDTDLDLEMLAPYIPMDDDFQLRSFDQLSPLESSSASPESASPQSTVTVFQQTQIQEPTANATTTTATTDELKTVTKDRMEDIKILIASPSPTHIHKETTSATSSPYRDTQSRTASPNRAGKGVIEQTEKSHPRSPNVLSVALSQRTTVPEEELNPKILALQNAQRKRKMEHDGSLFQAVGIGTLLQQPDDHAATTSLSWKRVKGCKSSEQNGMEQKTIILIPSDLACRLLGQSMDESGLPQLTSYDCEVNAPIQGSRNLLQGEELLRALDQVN
Chain of Hepatocyte nuclear factor 3-beta (Homo sapiens) (Q9Y261 whole entry, looked up): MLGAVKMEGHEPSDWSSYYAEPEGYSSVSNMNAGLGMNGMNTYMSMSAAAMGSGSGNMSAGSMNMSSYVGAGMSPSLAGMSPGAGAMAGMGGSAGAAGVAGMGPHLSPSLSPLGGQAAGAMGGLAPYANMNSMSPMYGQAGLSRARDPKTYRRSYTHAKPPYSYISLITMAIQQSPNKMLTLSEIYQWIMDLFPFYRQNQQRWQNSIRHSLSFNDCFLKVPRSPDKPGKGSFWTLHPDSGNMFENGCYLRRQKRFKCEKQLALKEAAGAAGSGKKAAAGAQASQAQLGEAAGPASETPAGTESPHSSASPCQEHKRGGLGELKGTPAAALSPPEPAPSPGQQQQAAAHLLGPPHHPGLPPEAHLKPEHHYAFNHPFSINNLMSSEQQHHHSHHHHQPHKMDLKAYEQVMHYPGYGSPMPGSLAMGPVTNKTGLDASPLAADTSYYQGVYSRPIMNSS
Chain of Hepatocyte nuclear factor 6 (Homo sapiens) (Q9UBC0 whole entry, looked up): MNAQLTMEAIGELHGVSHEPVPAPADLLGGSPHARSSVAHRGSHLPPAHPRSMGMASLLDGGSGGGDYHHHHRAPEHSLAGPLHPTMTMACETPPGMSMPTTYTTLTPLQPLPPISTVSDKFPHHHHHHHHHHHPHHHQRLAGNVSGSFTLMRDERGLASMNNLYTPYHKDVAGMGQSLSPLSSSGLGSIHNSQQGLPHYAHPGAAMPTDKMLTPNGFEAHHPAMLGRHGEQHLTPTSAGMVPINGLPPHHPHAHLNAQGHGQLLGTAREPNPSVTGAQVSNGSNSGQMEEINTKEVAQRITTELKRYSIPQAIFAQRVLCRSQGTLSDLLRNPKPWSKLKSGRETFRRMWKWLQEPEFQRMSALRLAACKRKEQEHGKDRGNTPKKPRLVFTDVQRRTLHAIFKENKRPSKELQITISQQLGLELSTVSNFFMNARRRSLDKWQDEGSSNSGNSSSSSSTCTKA
Chain of Heat shock factor protein 1 (Homo sapiens) (Q00613 whole entry, looked up, the tested form may be a part): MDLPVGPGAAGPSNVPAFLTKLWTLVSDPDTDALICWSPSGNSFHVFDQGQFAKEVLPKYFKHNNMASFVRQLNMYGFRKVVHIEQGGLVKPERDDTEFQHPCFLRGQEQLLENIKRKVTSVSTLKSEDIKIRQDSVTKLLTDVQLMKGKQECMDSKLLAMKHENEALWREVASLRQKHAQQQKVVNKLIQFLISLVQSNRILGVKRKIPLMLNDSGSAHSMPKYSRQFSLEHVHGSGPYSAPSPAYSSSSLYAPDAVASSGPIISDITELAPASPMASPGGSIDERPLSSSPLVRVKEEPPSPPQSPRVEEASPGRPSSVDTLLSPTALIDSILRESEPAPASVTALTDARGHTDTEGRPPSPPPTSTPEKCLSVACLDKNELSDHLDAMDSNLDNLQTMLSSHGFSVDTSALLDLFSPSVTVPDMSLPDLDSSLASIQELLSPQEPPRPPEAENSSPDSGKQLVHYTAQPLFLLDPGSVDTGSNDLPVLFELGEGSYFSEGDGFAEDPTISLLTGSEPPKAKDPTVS
Chain of Bile acid receptor (Homo sapiens) (Q96RI1 whole entry, looked up): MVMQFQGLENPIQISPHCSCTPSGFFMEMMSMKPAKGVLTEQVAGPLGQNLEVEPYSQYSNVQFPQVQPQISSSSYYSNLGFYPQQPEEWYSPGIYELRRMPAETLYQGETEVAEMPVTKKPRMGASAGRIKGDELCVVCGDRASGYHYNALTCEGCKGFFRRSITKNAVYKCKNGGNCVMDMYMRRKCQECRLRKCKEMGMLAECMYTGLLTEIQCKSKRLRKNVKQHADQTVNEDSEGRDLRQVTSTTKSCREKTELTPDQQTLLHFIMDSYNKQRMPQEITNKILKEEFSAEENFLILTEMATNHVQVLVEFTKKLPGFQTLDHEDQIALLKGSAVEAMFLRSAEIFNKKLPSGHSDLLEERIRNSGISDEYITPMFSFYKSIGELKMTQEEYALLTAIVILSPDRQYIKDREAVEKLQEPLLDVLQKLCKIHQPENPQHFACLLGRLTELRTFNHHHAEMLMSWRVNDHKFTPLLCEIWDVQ

Consider `O=C(N[C@H]1CN2CCC1CC2)c1ccc2c(c1)OCCO2`, for which the result in experiment [1], in [2], in experiment [3], in [4], in [5] and in experiment [6] was inactive. Moreover, the result in [7], in [8], in experiment [9], in [10], in experiment [11] and in experiment [12] was inactive. Besides, the call in experiment [13], in experiment [14], in experiment [15], in experiment [16], in experiment [17] and in experiment [18] was inactive.
Consider `CC(C)O.CC(C)O.OCCN(CCO)CCO.OCCN(CCO)CCO.[Ti]`, for which the outcome in [1], in experiment [2], in experiment [3], in experiment [5], in [6] and in [7] was inactive. In addition, the result in experiment [8], in experiment [10], in experiment [11], in experiment [12], in experiment [13] and in experiment [14] was inactive. The call in experiment [16], in experiment [17] and in experiment [18] was inactive.
For `CCCCCCCCCCCCOS(=O)(=O)O`, the compound was classed as inactive in [1], in experiment [2], in experiment [3], in [4], in experiment [6] and in experiment [7]. In addition, the outcome in experiment [8], in [9], in [10], in experiment [11], in experiment [13] and in experiment [14] was inactive. Moreover, the compound was classed as inactive in [16] and in experiment [18]. Moreover, the values for the AC50 in [13] and in experiment [16] were 11.1 µM (active) and 2.2 µM (active), respectively.
Turning to `CCOC(=O)CCN(SN(C)C(=O)Oc1cccc2c1OC(C)(C)C2)C(C)C`, the compound was called inactive in experiment [2], in experiment [3], in experiment [19], in experiment [4], in [5] and in experiment [6]. The result in experiment [7], in [8], in [9], in [10], in [11] and in experiment [12] was inactive. The compound was classed as inactive in experiment [13], in experiment [14], in experiment [17] and in [18]. In addition, the AC50 in [20] is 100 µM (active); in experiment [15] it was 184 µM (active); in experiment [16] it was 142 µM (active).

Usually AC50 stands for the concentration giving half of the maximal activity seen.
